Reference: PubChem BioAssay
Values without a mark were called inactive. No rule for the calls is given here.

molecular target: Pantothenate synthetase (Mycobacterium tuberculosis (strain ATCC 25618 / H37Rv)) (UniProt P9WIL5); assay: Recombinant Mtb pantothenate synthetase (PanC) inhibitors, coupled enzyme, confirmatory (AID 375); details: coupled enzyme assay; at 10 µM, hits give high values;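 also: 0% = full reaction with vehicle and 100% = no enzyme background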
Sequence (P9WIL5 whole entry, looked up): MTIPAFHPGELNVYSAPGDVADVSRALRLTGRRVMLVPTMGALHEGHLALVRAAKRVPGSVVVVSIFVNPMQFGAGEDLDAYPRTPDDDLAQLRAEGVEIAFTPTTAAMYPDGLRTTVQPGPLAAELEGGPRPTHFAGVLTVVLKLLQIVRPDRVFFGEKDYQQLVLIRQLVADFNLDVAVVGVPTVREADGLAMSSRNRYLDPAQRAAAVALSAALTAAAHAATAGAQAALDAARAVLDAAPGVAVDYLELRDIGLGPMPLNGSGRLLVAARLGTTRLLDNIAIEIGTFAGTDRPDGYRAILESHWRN

Q: Which inhibition does the source give for CCc1nc2c(cnn2-c2ccc(Cl)cc2)c(=O)n1-c1ccc2c(c1)OCCO2 here?
A: The inhibition was 2%.

Q: For COc1ccc(Nc2ncnc3c2cnn3-c2ccccc2)cc1OC, which inhibition is on record?
A: Its inhibition is 1%.

Q: Cn1c(=O)c2c(nc(SCc3nn[nH]n3)n2Cc2ccccc2F)n(C)c1=O was tested. Which inhibition did it give?
A: Its inhibition is 0%.

Q: With O=C(CCSc1ccccc1)N1CCN(C(=O)c2ccco2)CC1 as the compound, how does the inhibition read?
A: The inhibition was 0%.

Q: COCCOC(=O)c1c(C)nc(SCC(=O)Nc2ccc(OC)cc2)c(C#N)c1-c1ccco1 was tested. Which inhibition did it give?
A: The inhibition was 0%.

Q: For CCOC(=O)N(C)c1ccc(C(O)(C(F)(F)F)C(F)(F)F)cc1, which inhibition is on record?
A: The inhibition was 0%.

Q: Cc1ccc(S(=O)(=O)C(C#N)c2nc3ccccc3nc2OC(C)C)cc1 (stereo not given) was tested. Which inhibition did it give?
A: Its inhibition is 0%.

Q: How did the inhibition turn out when Cn1c(=O)oc2cc(S(=O)(=O)NCCC(=O)N3CCc4ccccc4C3)ccc21 was run?
A: Its inhibition is 0%.

Q: How did the inhibition turn out when O=C(NCc1cccnc1)c1ccc(Cl)c(Cl)c1 was run?
A: Its inhibition is 0%.

Q: For O=C(NCc1ccc(F)cc1)c1cc(-c2ccco2)on1, which inhibition is on record?
A: Its inhibition is 6%.

Q: Cc1c(C(=O)NCCC2=CCCCC2)oc2ccc(S(=O)(=O)N3CCC4(CC3)OCCO4)cc12 was tested. Which inhibition did it give?
A: The inhibition was 0%.

Q: For CCOC(=O)c1c(N)sn(-c2ccccc2)c1=S, which inhibition is on record?
A: Its inhibition is 5%.

Q: Which inhibition does the source give for N=c1sc2ccccc2n1-c1ccccc1 here?
A: Its inhibition is 3%.

Q: CCCn1c(OC)nc2c1c(=O)n(C)c(=O)n2C was tested. Which inhibition did it give?
A: Its inhibition is 0%.

Q: COc1ccccc1C(=O)NCCc1nc2ccccc2n1C was tested. Which inhibition did it give?
A: The inhibition was 1%.

Q: How did the inhibition turn out when COc1ccc(NC(=O)CN2CCN(CC(=O)Nc3cc(OC)cc(OC)c3)CC2)cc1 was run?
A: The inhibition was 8%.

Q: For Cc1nc(=S)n(-c2ccccc2)[nH]1, which inhibition is on record?
A: The inhibition was 0%.

Q: For CCC1(c2ccccc2)C(=O)NCNC1=O, which inhibition is on record?
A: The inhibition was 7%.

Q: Cc1ccc(C)n1-n1c(C)nc2sc(-c3ccccc3)cc2c1=O was tested. Which inhibition did it give?
A: Its inhibition is 0%.

Q: Which inhibition does the source give for Cc1ccc2c(c1)CCCN2C(=O)C1CCCO1 (stereo not given) here?
A: The inhibition was 5%.

Q: With O=C(O)CSc1ncn[nH]1 as the compound, how does the inhibition read?
A: Its inhibition is 0%.

Q: For O=C(CCCN1CC=C(n2c(=O)[nH]c3ccccc32)CC1)c1ccc(F)cc1, which inhibition is on record?
A: The inhibition was 0%.

Q: How did the inhibition turn out when COc1ccc(NC(=O)CSc2nnc(-c3ccccc3C)n2C)cc1 was run?
A: The inhibition was 0%.

Q: How did the inhibition turn out when Cc1nc(SCC(=O)c2c[nH]c3ccccc23)n[nH]1 was run?
A: Its inhibition is 4%.

Q: For CCN(CC)CCCn1c(=S)[nH]c2cc(Cl)ccc2c1=O, which inhibition is on record?
A: Its inhibition is 0%.

Q: Cc1ccccc1-c1nc(CN2CCC(C(=O)NC3CCN(Cc4ccccc4)CC3)CC2)c(C)o1 was tested. Which inhibition did it give?
A: The inhibition was 0%.

Q: With CCCC(OC(=O)CN1C(=O)COc2ccccc21)C(=O)NC1CCCC1 (stereo not given) as the compound, how does the inhibition read?
A: Its inhibition is 0%.

Q: With c1coc(-c2nnc(NC3=NCCC3)o2)c1 as the compound, how does the inhibition read?
A: Its inhibition is 0%.

Q: CCCCC(=O)NCCc1ccc(S(N)(=O)=O)cc1 was tested. Which inhibition did it give?
A: The inhibition was 0%.

Q: For COc1ccc(CN(Cc2nc3ccccc3c(=O)[nH]2)C(=O)NC2CCCCC2)cc1, which inhibition is on record?
A: Its inhibition is 5%.

Q: Which inhibition does the source give for CCN(CC)S(=O)(=O)c1ccc(NC(=O)c2cccc3c2C(=O)N(CCOC)C3)cc1 here?
A: The inhibition was 4%.

Q: With Cn1c(=O)n(Cc2ccccc2)c(=O)c2c1nc(NCC1CCCO1)n2Cc1ccccc1 (stereo not given) as the compound, how does the inhibition read?
A: The inhibition was 0%.

Q: With CN(C(=O)c1ccccc1Cl)c1ccccc1 as the compound, how does the inhibition read?
A: The inhibition was 2%.

Q: Which inhibition does the source give for COc1cc(S(=O)(=O)N2CCC(N3CCCCC3)CC2)ccc1-n1cnnn1 here?
A: The inhibition was 3%.

Q: With O=C(CN1C(=O)CCSc2ccccc21)Nc1ccc2c(c1)OCO2 as the compound, how does the inhibition read?
A: Its inhibition is 2%.

Q: Which inhibition does the source give for COc1cc(NC(=O)Cc2nn(C)c(=O)c3ccccc23)cc(OC)c1 here?
A: The inhibition was 0%.

Q: Which inhibition does the source give for CN(C)c1ccc(C(=O)Nc2nnc(-c3ccc(Cl)cc3)o2)cc1 here?
A: Its inhibition is 0%.

Q: For Cn1cnc2c(N3CCCCC3)nccc21, which inhibition is on record?
A: The inhibition was 0%.

Q: Which inhibition does the source give for Cc1nnc2sc(-c3cccc(NC(=O)c4cccnc4)c3)nn12 here?
A: Its inhibition is 0%.

Q: For Cc1cc(NC(=O)CSc2nc3ccccc3n2CC(=O)N2CCCCC2)no1, which inhibition is on record?
A: The inhibition was 0%.
